Source: PubChem BioAssay AID731 (The Scripps Research Institute Molecular Screening Center, 2007)
Screen size: about 200,000 compounds; about 520 (0.26%) were called active. Shown is part of a subset that was picked to be rich in actives. A number with no mark means an inactive call. Rule as the data show it: active = activation above about 23%; inactive = the rest.

target: Peroxisome proliferator-activated receptor gamma (Homo sapiens) (UniProt P37231); experiment: PPARgamma agonists recruiting SRC-3 coactivator, primary screen, biochemical (AID 731); conditions: biochemical PPARgamma/SRC-3 coactivator recruitment assay; at 8 µM; active compounds read high;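 also: 0% = DMSO and 100% = reference agonist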
Sequence (P37231 whole entry, looked up): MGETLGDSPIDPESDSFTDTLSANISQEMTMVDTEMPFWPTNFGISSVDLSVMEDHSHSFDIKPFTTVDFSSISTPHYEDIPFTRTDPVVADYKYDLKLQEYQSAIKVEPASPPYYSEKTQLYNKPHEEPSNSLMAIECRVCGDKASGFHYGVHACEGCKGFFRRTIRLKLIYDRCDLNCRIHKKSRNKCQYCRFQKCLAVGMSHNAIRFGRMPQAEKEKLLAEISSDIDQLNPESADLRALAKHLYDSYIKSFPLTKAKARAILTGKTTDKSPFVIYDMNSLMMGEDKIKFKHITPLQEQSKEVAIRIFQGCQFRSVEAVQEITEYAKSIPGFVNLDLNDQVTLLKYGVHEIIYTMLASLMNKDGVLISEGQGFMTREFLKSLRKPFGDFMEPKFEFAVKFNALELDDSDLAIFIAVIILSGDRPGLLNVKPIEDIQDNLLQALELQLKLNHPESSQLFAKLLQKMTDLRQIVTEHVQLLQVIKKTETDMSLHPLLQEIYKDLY

Compound	activation
COc1ccc(S(=O)(=O)N2CCOCC2)c(C)c1C	13.6%
O=C(O)CCS(=O)(=O)c1ccc(-c2ccccc2)cc1	-2.87%
COc1cc(C(=S)N2CCOCC2)ccc1O	6.53%
Cc1cc(O)c(NC(=O)c2ccc(C)c([N+](=O)[O-])c2)cc1C	-0.67%
COc1ccccc1CCNC(=O)CSc1nnc2ccc(-c3cccnc3)nn12	2.38%
O=C(CN1CCN(c2ncccn2)CC1)Nc1ccccc1C(F)(F)F	-0.44%
CC(C)NC(=O)CSc1ccccc1C(=O)NCc1ccc2c(c1)OCO2	-3.43%
Cc1ccc2cc(C#N)c(NCCNC(=S)NCCCN3CCOCC3)nc2c1	1.37%
O=C(CN1C(=O)NC2(CCCC2)C1=O)Nc1ccc(F)c(F)c1F	0.63%
Cc1cnc(C(=O)N2CCCC(C(=O)c3ccc(C(F)(F)F)cc3)C2)cn1 (stereo not given)	-0.94%
CCN(CC)c1ccc2c(Nc3ccccc3)c(C=O)c(=O)oc2c1	-1.59%
COc1ccc(/C=C/C(=O)NC(=S)NN2CCCCC2c2cccnc2)cc1 (stereo not given)	-0.5%
O=C(O)Cc1sc(-c2ccc(C(=O)O)cc2)nc1-c1ccccc1	8.03%
O=C(NCc1ccco1)C(=O)c1cn(CC(=O)N2CCCCCC2)c2ccccc12	4.6%
COC(=O)c1ccccc1SC1CC(=O)N(c2cccc(C)c2)C1=O (stereo not given)	33% (active)
N/C(=N\OC(=O)c1ccc([N+](=O)[O-])cc1)c1ccccn1	-2.22%
C/C(=C\c1ccccc1)C1NC(=O)c2c(sc3c2CCCC3)N1 (stereo not given)	6.88%
Cc1cccc2cc(C#N)c(N3CCCC3)nc12	-13.8%
CC(C)(C)c1ccc(/C=C/C(=O)Nc2ncccn2)cc1	-0.41%
Fc1ccc(COc2cccc(-c3n[nH]c(=S)o3)c2)cc1	29.3% (active)
O=C(O)CCCCOn1ccnc1	-4.37%
CCCC(c1nnnn1C(C)(C)C)N1CCN(Cc2ccccc2)CC1 (stereo not given)	0.32%

Compound	activation
Brc1ccc(C2CC(c3ccccc3)=Nc3ccccc3N2)cc1 (stereo not given)	0.93%
Cc1ccn(CC(=O)N2N=C(C(F)F)CC2(O)C(F)F)n1 (stereo not given)	3.61%
COc1cc(C)c(S(=O)(=O)N2CCOCC2)c(C)c1C	-6.91%
Cc1ccccc1-c1n[nH]c(=S)n1C	2.22%
CC(C(=O)O)n1cnc2sc3c(c2c1=O)CCCC3 (stereo not given)	4.24%
CCN(CC)c1ccc2oc(=O)c(C)nc2c1	30.3% (active)
CCOc1ccc(NC(=O)CCC(=O)n2nc(C)cc2C)cc1	19.2%
CCN(CC)c1ccc2cc(C(=O)O)c(=O)oc2c1	1.62%
O=C1C2C3C=CC(C4CC34)C2C(=O)N1c1nccs1 (stereo not given)	-3%
COCCn1c(Cc2cccn2C)nnc1SCC(=O)Nc1nccs1	4.15%
CCC(C)N(C)C1CCN(C(=S)Nc2ccc(OC)cc2)CC1 (stereo not given)	-0.62%
COC(C(=O)Nc1ccc(C(C)=O)cc1)c1ccccc1 (stereo not given)	-2.12%
COC(=O)Cc1ccc(NC(=S)NCc2ccco2)cc1	-0.79%
CCn1nc(C)c(CN2CCN(Cc3ccc(OC)c(C)c3C)C(CCO)C2)c1C (stereo not given)	-0.59%
Cn1c(=O)cc(SCC(=O)N2CCN(C(=O)c3ccco3)CC2)c2ccccc21	82.2% (active)
O=C(CSc1c2c(nc3ccc(Cl)cc13)CCCC2)NCc1ccco1	31.6% (active)
CC1CC(C)CN(CCC(=O)Nc2ccc3c(c2)CCC3)C1 (stereo not given)	6.43%
CC(C)/C=N/NC(=O)c1cc(Br)ccc1O	4.98%
CCc1cc(C(=O)OC)c(NC(=O)CC2Sc3ccc(C(F)(F)F)cc3NC2=O)s1 (stereo not given)	-4.95%
COc1ccc(/C(O)=C2\C(=O)C(=O)N(Cc3ccco3)C2c2ccc(OC)cc2OC)cc1 (stereo not given)	8.22%
CN(C)N(C)C(=O)C(O)(c1ccccc1)c1ccccc1	3.14%
Cc1ccc(C2C3=C(Nc4[nH]n(-c5ccccc5)c(=O)c42)c2ccccc2C3=O)cc1 (stereo not given)	1.23%

Compound	activation
Cn1c(-c2sc3cc(C(F)(F)F)cnc3c2-c2ccccc2)n[nH]c1=S	50% (active)
CCn1c(C(C)C)n[nH]c1=S	1.32%
Cc1cccc(NC(=O)c2cc([N+](=O)[O-])ccc2N2CCN(C)CC2)c1	4.61%
O=C(Oc1ccccc1)Oc1ccc2c(c1)oc(=O)c1ccccc12	57.2% (active)
Cn1c(=O)cc(SCC(=O)N2CCCC2)c2cc(Cl)ccc21	39.3% (active)
O=S(=O)(NC1CCCCC1)c1ccc(F)c2ccccc12	7.29%
COc1ccc2c(Cl)c(C(=O)NCc3ccco3)sc2c1	-2.31%
Cc1nc(SCC(=O)N2CC(=O)Nc3ccccc32)c2c(C)c(C)sc2n1	7.47%
CCOC(=O)c1sc(-c2cccc([N+](=O)[O-])c2)cc1N	10%
CC(=O)Cc1nsc(NC(=O)c2ccc(Cl)cc2Cl)n1	-0.15%
O=S(=O)(c1ccc(F)cc1)N1CCN(C(=S)NC2CCCC2)CC1	1.45%
CCc1nnc(NC(=O)Cc2cccs2)s1	0.13%
O=C(CSCc1ccc(Cl)cc1)N1CCCCC1	7.11%
COc1cccc(NC(=O)Cn2c3ccccc3c3nc4n(c(=O)c32)CCS4)c1	3.77%
CCOC(=O)C1CCN(C(=O)Cn2cc(C#N)c3ccccc32)CC1	13.8%
Cc1ccccc1N/C(SCc1ccc(Cl)cc1)=C(/C#N)C(N)=O	-0.24%
CCS(=O)(=O)Nc1cccc(-c2cc(-c3ccccc3)c3cc(C)ccc3n2)c1	-3.81%
COC(=O)c1cc(C(=O)OC)cc(N2C(=O)CC(N3CCN(c4ccccc4)CC3)C2=O)c1 (stereo not given)	-12.5%
NS(=O)(=O)c1ccc(NC(=O)COC(=O)CCc2c[nH]c3ccccc23)cc1	1.02%
COc1ccc(OCC(=O)Nc2ccc(N3CCC(C)CC3)cc2)cc1	1.65%
O=C(NC(=S)Nc1cccc(-c2ccc(CO)o2)c1)c1cccs1	9.26%
